Compounds without any hit were thinned out: in the full panel of roughly 83,000, 20% have a hit.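 Each cell line was grown in a 96-well plate and treated with one concentration of compound for 48 hours. Values below 10 were considered active.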 Values without a mark were called inactive. Activity calls are given as the source filed them.

The assay concerns HL-60(TB) leukemia. Description: NCI-60 one-dose screen, 48 h (100 = growth as untreated, 0 = no growth, -100 = all killed). To be noted: 10 µM unless noted.
For the molecule `Nc1cc(F)ccc1[N+](=O)[O-]`, the growth was 115%.

Turning to `Fc1cccc(Oc2ccc(Nc3ncnc4ccc(OCCCN5CCOCC5)cc34)cc2Cl)c1`, the growth is 83.6%.

On to `O=S(=O)(NCCCNc1cc(-c2cn(-c3ccccc3)nc2-c2cccc(O)c2)ccn1)c1cccc2ccccc12`, for which the growth is 17.1%.

For the molecule `FC(F)(F)c1cccc(Nc2nc(-c3ccccc3)nc3ncccc23)c1`, the growth was -57.8% (active).

As to `N=C(N)c1ccc(-c2ccc(-c3cccs3)s2)cc1F`, the growth was -47.8% (active).

Regarding `Cc1cccc(N=Cc2ccccc2O)c1C`, the growth was 87.9%.

Consider `COc1cc(CNC(=O)CCCC/C=C/C(C)C)ccc1OCc1cn(-c2ccc([N+](=O)[O-])cc2)nn1`, for which the growth was 81%.

In the case of `COc1ccc(CSc2nc3cc(OC)c(OC)cc3c(=O)n2-c2ccc(OC)cc2OC)cc1`, the growth was 112%.

`CCO/C=C1\SC(=S)N(c2cccc(C)c2)C1=O`: the growth is 99%.

Regarding `O=C(OC12CC3CC(CC(C3)C1)C2)c1ccc(NCc2cc(O)ccc2O)cc1`, the growth was -52.6% (active).

Take `CC(=O)c1cc(C(=O)c2ccc3c(c2)Sc2ccccc2N3)c2c(C)cccn12`: the growth is -4.53% (active).

Regarding `C=CCn1ccc(=O)nc1SC`, the growth was 96.4%.

Take `COC(=O)[C@]12CC[C@@H](C)[C@H](C)[C@@H]1C1=CC[C@@H]3[C@@]4(C)C(C=O)=C[C@@](C)(CO)[C@@H]4[C@H](O)C[C@@]3(C)[C@]1(C)CC2`: the growth was -14.4% (active).

As for `CNc1nc(S(=O)c2ccc(C#N)cc2)nc2ccccc12` (stereo not given), the growth is 79.9%.

With `Cc1cc(Cc2cc(C)c(N)cc2N)c(N)cc1N`, the growth was 85.6%.

Regarding `C#CC(F)(F)[C@]1(O)CC[C@H]2[C@@H]3CCC4=CC(=O)CCC4=C3[C@@H](c3ccc(C(C)=O)cc3)C[C@@]21C`, the growth is -62.6% (active).

On to `COCC(=O)Oc1cc(-c2ccc(C)cc2C)c(OC(=O)COC)c(-c2ccc(C)cc2C)c1`, for which the growth was 36.9%.

As to `CCC1=C[C@H]2CN(CCc3c([nH]c4ccccc34)[C@@](C(=O)OC)(c3cc4c(cc3OC)N(C)[C@H]3[C@@](O)(C(=O)OC)[C@H](OC(C)=O)[C@]5(CC)[C@@H]6C[C@@H]6CN6CC[C@]43[C@@H]65)C2)C1`, the growth is -33.4% (active).

For `CCOc1ccc(Cc2nccc3cc(OCC)c(OCC)cc23)cc1OCC`, the growth was 10.5%.

As to `C=CC(=O)N1CC2(CCC(n3nc(-c4ccc(Oc5ccccc5)cc4)c4c(N)ncnc43)CC2)C1`, the growth was -38.5% (active).

In the case of `CCOc1cc2c(Cl)ncnc2c(OCC)c1OCC`, the growth was -16.4% (active).

For `Nc1ncc(-c2ccc3ncnc(Nc4cccc(Cl)c4)c3c2)cn1`, the growth is 58.1%.

Take `COc1ccc(-c2cc(/C=C3\C(=O)Nc4ccc(Cl)cc43)[nH]n2)cc1OC`: the growth is 60.2%.

In the case of `C(=N/Nc1ncc(-c2cc3cc(-c4ccccc4)ccc3o2)s1)/c1cccs1`, the growth was 96.4%.

In the case of `COc1ccc(CNCCCN2C(=O)c3ccc4c5c(ccc(c35)C2=O)C(=O)N(CCCNCCCCNCCCN)C4=O)c(OC)c1OC`, the growth is 26.2%.

For the molecule `CCCCCCCCCCCCCCCCCC1=NC(C)(C)CN1CCO`, the growth was -62.2% (active).

For `C[C@@H]1C[C@H]2C(=O)O[C@@H](C)[C@H](NC(=O)[C@H](Cc3cc(F)cc(F)c3)NC(=O)Nc3ccc(Cl)cc3F)C(=O)N3C[C@H](O)C[C@H]3C(=O)N3CCN(C)C[C@H]3C(=O)N[C@@H](C)C(=O)N2C1`, the growth is 30.1%.

Take `COc1ccc(S(=O)(=O)NCCCNc2nccc(-c3c(-c4cccc(N)c4)nc4sccn34)n2)cc1`: the growth is 112%.

`COc1ccccc1CNCCCN1C(=O)c2ccc3c4c(ccc(c24)C1=O)C(=O)N(CCCNCCCCNCCCN)C3=O`: the growth is -54.4% (active).

In the case of `c1ccc(Nc2ccccn2)cc1`, the growth was 64.9%.

On to `CCCCCCCCc1ccc(CCC(N)(CO)CO)cc1`, for which the growth was -14.1% (active).

`COC(=O)CC[C@@H](C)[C@H]1CC[C@H]2[C@@H]3CC[C@@H]4C[C@H](O)CC[C@]4(C)[C@H]3C[C@H](O)[C@]12C`: the growth was 96.9%.

`COc1ccc(/C=C(\C#N)n2nnc3ccccc32)cc1`: the growth is -13% (active).

Turning to `NCC(O)C(O)C(O)C(O)CO` (stereo not given), the growth is 114%.

In the case of `COc1ccc2[nH]c(=O)c(/C=C/C(=O)c3ccc(Nc4nccc(-c5ccc6ccccc6c5)n4)cc3)cc2c1`, the growth is 97.6%.

With `CCC1CCCCN1C(=S)N/N=C(\C)c1ccccn1` (stereo not given), the growth was 8.04% (active).

As for `C#CCOc1cccc(Nc2ncnc3c(NC(=O)CCl)cccc23)c1`, the growth was -59.1% (active).

As to `O=C1C(N2CCOCC2)=Cc2cccc3cccc1c23`, the growth is -26% (active).

For `C#Cc1cccc(NC(=O)c2ccc(Cl)cc2Cl)c1`, the growth was 72.5%.

Regarding `OCc1cnccc1NCCCCOc1ccc(Oc2ccccc2)cc1`, the growth is 22.7%.

These data come from PubChem BioAssay (NCI).
